This note sets out measurements from PubChem BioAssay (Tox21).

Experiment [1] deals with Aryl hydrocarbon receptor (Homo sapiens) (UniProt P35869). The experiment in a line: qHTS assay to identify small molecule that activate the aryl hydrocarbon receptor (AhR) signaling pathway (AID 743085).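 Further: HG2L7.5c1 human HepG2 liver cells with stably integrated DRE-driven firefly reporter; series mostly up to about 70 µM; nearly all actives have a fitted effect of over 15% in size.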 In a few lines:
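HepG2 cells (HG2L7.5c1) stably carrying a firefly luciferase reporter driven by 20 dioxin responsive elements were exposed to compound for 24 h at 37C after a 5 h settling period; luminescence rise (ONE-Glo) indicated activation.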
For orientation: In qHTS, concentration-response curves come from the screen itself.

The nature of experiment [2]: qHTS assay to identify small molecule that activate the aryl hydrocarbon receptor (AhR) signaling pathway - cell viability counter screen (AID 743086).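 Further: HepG2 liver cells carrying the AhR DRE luciferase reporter; series mostly up to about 70 µM; nearly all actives have a fitted effect of over 45% in size.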 In short, it runs like this:
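Cytotoxicity counter screen: CellTiter-Fluor signal (30 min, 37 C) in 4000 HepG2 cells/well carrying the DRE-luciferase reporter, following 24 h compound exposure at 37 C.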

Experiment [3] has as its target Peroxisome proliferator-activated receptor gamma (Homo sapiens) (UniProt P37231). The experiment in a line: qHTS assay to identify small molecule agonists of the peroxisome proliferator-activated receptor gamma (PPARg) signaling pathway (AID 743094; active means well fitted activation curve with a large enough effect in the signal ratio in the repeat runs, not every such curve was filed as active; the % refers to the signal ratio; further: potency means the concentration at half of the fitted maximal effect). In short, it runs like this:
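GeneBLAzer PPARg UAS-bla HEK293H cells carrying a stably integrated beta-lactamase reporter were pre-incubated 5 h at 37C, then exposed to compounds in DMSO for 17 h at 37C; LiveBLAzer B/G FRET substrate was added for 1 h at room temperature and fluorescence read.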

Experiment [4] can be described thus: qHTS assay to identify small molecule antagonists of the peroxisome proliferator-activated receptor gamma (PPARg) signaling pathway - cell viability counter screen (AID 743194). Further: nearly all actives have a fitted effect of over 55% in size. In short, it runs like this: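 Viability was measured as CellTiter-Glo luminescence in GeneBLAzer PPARg UAS-bla HEK293H cells. These cells had been exposed 17 h at 37 C to compounds together with rosiglitazone at 50 nM final, with the beta-lactamase readout taken in the same wells.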

Experiment [5] can be described thus: qHTS assay for small molecule agonists of the antioxidant response element (ARE) signaling pathway - cell viability counter screen (AID 743203; calls by dose curve; further: nearly all actives have a fitted effect of over 55% in size; further: potency means the concentration at half of the fitted maximal effect). In short, it runs like this: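 CellSensor ARE-bla HepG2 cells, 2,000 per well, rested 5 hrs at 37C/5% CO2, then exposed to compound in DMSO for 16 hrs; viability read as CellTiter-Glo luminescence after 30 min at room temperature, in the reporter wells.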

A short description of experiment [6]: qHTS assay for small molecule activators of the heat shock response signaling pathway - cell viability counter screen (AID 743209). Further: nearly all actives have a fitted effect of over 50% in size. In a few lines:
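CellSensor HSE-bla HeLa cells, plated overnight at 37 C/5% CO2, were exposed to compounds in DMSO for 5 h at 37 C. Viability was then read in the same wells by CellTiter-Glo luminescence after 30 min at room temperature.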

Experiment [7] is described as follows: qHTS assay for small molecule activators of the heat shock response signaling pathway (AID 743210; active means well fitted activation curve with a large enough effect in the signal ratio in the repeat runs, with a control signal flat, not every such curve was filed as active; the % refers to the signal ratio;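 further: HeLa cells with beta-lactamase reporter driven by heat shock elements; series mostly up to about 63 µM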). In a few lines: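 HeLa HSE-bla cells, overnight plating; cpd in DMSO 5 h, 37 C; LiveBLAzer B/G FRET substrate 2.5 h RT; fluorescence intensity read.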
Experiment [8] is described as follows: qHTS assay to identify small molecule agonists of the peroxisome proliferator-activated receptor delta (PPARd) signaling pathway - cell viability counter screen (AID 743211). Further: nearly all actives have a fitted effect of over 55% in size. Further: potency means the concentration at half of the fitted maximal effect. In a few lines:
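PPARd-bla HEK293H cells (UAS-beta-lactamase reporter) were treated with compounds for 17 h at 37 C. Viability was then read in the same wells by CellTiter-Glo luminescence after 30 min at room temperature.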

In experiment [9] the target is Peroxisome proliferator-activated receptor gamma (Homo sapiens) (UniProt P37231). The experiment in a line: qHTS assay to identify small molecule antagonists of the peroxisome proliferator-activated receptor gamma (PPARg) signaling pathway (AID 743191; calls by dose curve; further: series mostly up to about 63 µM; nearly all actives have a fitted effect of over 30% in size). In short, it runs like this: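 Beta-lactamase reporter under UAS control in HEK293H PPARg-bla cells; compound treatment 17 h at 37C. Read-out: fluorescence intensity after 1 h room-temperature incubation with LiveBLAzer B/G FRET substrate.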
Peroxisome proliferator-activated receptor gamma (Homo sapiens), sequence (P37231 whole entry, looked up): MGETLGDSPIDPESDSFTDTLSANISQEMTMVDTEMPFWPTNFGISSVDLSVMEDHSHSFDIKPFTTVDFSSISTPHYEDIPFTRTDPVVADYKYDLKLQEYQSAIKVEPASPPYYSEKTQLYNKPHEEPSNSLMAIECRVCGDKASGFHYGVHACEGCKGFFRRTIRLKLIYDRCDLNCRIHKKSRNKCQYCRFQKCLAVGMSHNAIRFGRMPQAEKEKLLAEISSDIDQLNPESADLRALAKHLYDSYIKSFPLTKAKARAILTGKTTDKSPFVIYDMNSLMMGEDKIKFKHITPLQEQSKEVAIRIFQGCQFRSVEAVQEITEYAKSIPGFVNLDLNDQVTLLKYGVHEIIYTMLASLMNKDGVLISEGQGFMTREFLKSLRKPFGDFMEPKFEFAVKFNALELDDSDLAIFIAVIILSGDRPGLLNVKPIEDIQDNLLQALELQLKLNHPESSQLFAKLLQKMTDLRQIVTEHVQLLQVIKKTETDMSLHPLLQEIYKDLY

Experiment [10] can be described thus: qHTS assay for small molecule agonists of the antioxidant response element (ARE) signaling pathway (AID 743202; active means well fitted activation curve with a large enough effect in the signal ratio in the repeat runs, not every such curve was filed as active; the % refers to the signal ratio). In short, it runs like this:
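Quantitative high-throughput format in HepG2 cells bearing an integrated ARE-beta-lactamase reporter. Compound exposure lasted 16 h at 37 C, and fluorescence was read 2 h after adding LiveBLAzer B/G substrate at room temperature.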

Records with an inconclusive call do not appear. The source made the active and inactive calls. Unless noted, the call rests on the fitted dose curve; in most records, active means well fitted curve in the direction sought with a large enough effect in the repeat runs; inconclusive means weak or mixed curves; inactive means no such curve, though single readings can be large; an effect the other way counts as inactive or inconclusive.

Aryl hydrocarbon receptor (Homo sapiens), sequence (P35869 whole entry, looked up): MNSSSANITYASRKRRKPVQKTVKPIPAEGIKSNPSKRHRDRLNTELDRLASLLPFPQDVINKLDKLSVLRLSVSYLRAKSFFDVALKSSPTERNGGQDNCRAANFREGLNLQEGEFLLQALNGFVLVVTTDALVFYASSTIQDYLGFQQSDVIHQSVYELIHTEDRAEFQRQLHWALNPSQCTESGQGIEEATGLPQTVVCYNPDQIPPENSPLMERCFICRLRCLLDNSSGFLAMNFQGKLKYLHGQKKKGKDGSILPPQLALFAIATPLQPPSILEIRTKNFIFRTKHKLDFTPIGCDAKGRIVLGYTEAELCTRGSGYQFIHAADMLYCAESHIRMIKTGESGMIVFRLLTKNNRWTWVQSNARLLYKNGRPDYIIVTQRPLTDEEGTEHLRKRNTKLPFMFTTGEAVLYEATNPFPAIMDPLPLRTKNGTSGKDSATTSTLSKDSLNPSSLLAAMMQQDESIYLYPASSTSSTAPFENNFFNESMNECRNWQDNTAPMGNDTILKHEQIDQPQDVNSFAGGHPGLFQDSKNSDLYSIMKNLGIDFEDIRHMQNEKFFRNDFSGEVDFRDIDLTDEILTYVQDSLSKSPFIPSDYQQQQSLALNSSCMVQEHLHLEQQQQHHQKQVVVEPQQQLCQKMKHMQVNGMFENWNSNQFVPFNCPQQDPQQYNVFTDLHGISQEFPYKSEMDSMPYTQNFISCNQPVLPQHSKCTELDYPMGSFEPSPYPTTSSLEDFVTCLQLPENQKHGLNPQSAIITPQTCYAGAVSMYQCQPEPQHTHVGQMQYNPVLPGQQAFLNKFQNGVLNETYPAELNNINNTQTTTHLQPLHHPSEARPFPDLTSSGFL

With `COC(=O)/C=C/C(C)=C\C=C\C(C)=C\C=C\C=C(C)\C=C\C=C(C)\C=C\C(=O)O`, the Potency result in experiment [1], in experiment [2], in [3], in experiment [4], in [5] and in experiment [8] was “inactive” each time. Moreover, the result in experiment [6] and in [7] was inactive.
For `Cc1c(Cl)cccc1Nc1ccccc1C(=O)O`, the Potency entry in experiment [1], in experiment [2], in experiment [3], in experiment [4], in [5] and in experiment [8] was “inactive” in each case. Moreover, the result in [6] and in experiment [7] was inactive.
As for `NCCOCCOCCN`, the Potency entry in [1], in [2], in experiment [9], in [4] and in experiment [5] was “inactive” in each case. Besides, in [6], the compound was called inactive.
As for `CCCCCCCCCC(C)C=O` (configuration not stated), the Potency entry in experiment [1], in experiment [2], in experiment [4] and in experiment [8] was “inactive” in each case. The Potency in experiment [3] was 19.5 µM (active).
As to `COc1cc(C)c(Cc2cnc(N)nc2N)cc1OC`, the Potency entry in experiment [1], in experiment [2], in experiment [3], in [4], in experiment [5] and in [8] was “inactive” throughout. The compound was called inactive in [6] and in experiment [7].
As for `O=C(O)c1cccc(C(=O)O)c1C(=O)O`, the Potency result in [1], in [2], in [3], in [4] and in experiment [8] was “inactive” in each case. For the same compound, in experiment [7], the call was inactive.
Consider `CC(C)Oc1ccccc1O`, for which the Potency entry in [1], in experiment [2], in experiment [3], in experiment [4], in [10] and in experiment [5] was “inactive” throughout. The Potency result in experiment [8] is “inactive”. The call in experiment [6] and in experiment [7] was inactive.
Turning to `CCCCCCCCOCCCN`, the Potency result in experiment [1], in experiment [2] and in experiment [3] was “inactive” in each case. The Potency in experiment [5] was 54.5 µM (active); in experiment [8], 49 µM (active). For the same compound, the result in [6] and in [7] was inactive.
Consider `O=C(O)c1cc(C(=O)O)cc([N+](=O)[O-])c1`, for which the Potency entry in experiment [1], in experiment [2], in experiment [3], in experiment [4], in [10] and in [8] was “inactive” each time. Also, the call in experiment [6] and in experiment [7] was inactive.
Turning to `Clc1cc(Cl)c2c(c1)N=C1CCCCCN1C2`, the Potency result in experiment [1], in experiment [2], in [3], in [4], in experiment [5] and in experiment [8] was “inactive” in each case. For the same compound, the result in experiment [6] and in experiment [7] was inactive.
With `Cc1cc(C)n(CO)n1`, the Potency entry in [1], in experiment [2], in experiment [3], in experiment [4], in [10] and in experiment [5] was “inactive” each time. Further, in experiment [8], the Potency entry was “inactive”. The result in experiment [7] was inactive.
As for `CC(=O)S[C@H](C(=O)N[C@H]1Cc2ccccc2[C@H]2CCC[C@@H](C(=O)O)N2C1=O)C(C)C`, the Potency entry in experiment [1], in [2], in [10] and in [8] was “inactive” throughout. For the same compound, the compound was called inactive in experiment [6] and in experiment [7].
Consider `CC(C)CCCCCCCOC(=O)c1ccc(C(=O)OCCCCCCCC(C)C)c(C(=O)OCCCCCCCC(C)C)c1`, for which the Potency result in experiment [1], in experiment [3], in experiment [9], in experiment [4], in experiment [10] and in experiment [8] was “inactive” each time. Besides, in experiment [6], the outcome was inactive.
On to `CCC(C)CCCC(C)(C)O` (configuration not stated), for which the Potency entry in experiment [1], in experiment [3], in experiment [9], in experiment [4], in experiment [10] and in [8] was “inactive” in each case. Also, the result in experiment [6] and in experiment [7] was inactive.
